Experimental data taken from PubChem BioAssay (NCI).
The panel holds about 83,000 compounds, 20% with a hit somewhere; the sample as a whole holds those more often.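 Single-concentration screen, 48 h exposure, 96-well plates. Endpoint: percent growth. Below 10 = active.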 Values without a mark were called inactive. Activity calls are given as the source filed them.

Each compound was assayed on UO-31 renal (assay: NCI-60 one-dose screen, 48 h (100 = growth as untreated, 0 = no growth, -100 = all killed)). Settings: 10 µM unless noted.
Description: Growth inhibition of the UO-31 human tumor cell line is measured as a screen for anti-cancer activity. Cells are grown in 96 well plates and exposed to the test compound for 48 hours. Compounds are tested at a single concentration, which is 10^-5 M for most compounds. The reported endpoint is percent growth (GI% or GIPRCNT), where numbers from 0 - 100% represent growth inhibition, and numbers from -100% - 0 represent cell death. For example, a value of 40 represents 60% growth inhibition. A value of 0 means no net growth occurred over the course of the experiment. A value of -40 indicates 40% of cells at the beginning of the experiment died by the end of the experiment. A value of -100 means all cells are dead at the end of the experiment.
NCI-60 Human Tumor Cell Lines Screen was performed using the standard one-dose NCI protocol, which is described in more detail at https://dtp.cancer.gov/discovery_development/nci-60/default.htm.
Compounds with GIPRCNT values below 10 were considered active. Activity score was based on GIPRCNT using the following formula: […]
Score is 0 for GIPRCNT values of 100 or above, 50 for GIPRCNT values of 0, and 100 for GIPRCNT values of -100.

Structure (SMILES)	growth
COc1cc2cc(Oc3ccc(NC(=O)Nc4cccc(C(F)(F)F)c4)cc3)c(C)nc2cc1OCCN1CCCCC1	-92.1% (active)
Cc1ccc(C2SCC(=O)N2NC(=O)c2[nH]c3ccc(F)cc3c2-c2ccccc2)cc1 (stereo not given)	75.1%
O=C(COc1ccc(/C=C2\CSc3ccccc3C2=O)cc1)c1ccc(Cl)cc1	89.8%
CNc1ccc(Br)cc1-c1n[nH]c(=O)[nH]c1=O	71.3%
CCN(CC)CCCNc1ccc(C)c2sc3ccccc3c(=O)c12	44.7%
Brc1ccccc1Nc1ccc2nnc(-c3ccncc3)n2n1	82.1%
CCN(C(=O)c1ccc2c3c(cccc13)C=C2)c1ccccc1	82.9%
Clc1cccc(Cl)c1Nc1ccc2nnc(-c3ccncc3)n2n1	96.1%
O=C1c2cc(S(=O)(=O)O)ccc2C(=O)c2c1cccc2[N+](=O)[O-]	85.3%
Nc1nc2c(s1)CCc1c-2c(Br)n(Cc2ccccc2)c1Br	72.9%
O=C1/C(=C/c2ccccc2F)CNC/C1=C\c1ccccc1F	-89.6% (active)
O=C1OCC2=C1C(c1ccc3c(c1)OCO3)CC(=O)N2c1cccc(Cl)c1 (stereo not given)	85.1%
COc1ccc(/C=N/OCC(O)CNCc2ccccc2)cc1OC1CCCC1 (stereo not given)	69.2%
COc1ccc(NS(=O)(=O)c2ccc(-c3cnc(C4CC4)o3)cc2)cc1	69.8%
CN([N-]C(=O)CC(=O)[N-]N(C)C(=S)c1ccccc1)C(=S)c1ccccc1.[Cu+2]	-97.5% (active)
Cc1nc2nc(C(F)(F)F)[nH]c2nc1C	101%
Clc1ccc2c(c1)C[C@H]1C[C@@H](c3cccs3)N2O1	93.4%
COC(=O)/C=C1/CCC2C3CCC4=CC(=O)C(Br)CC4(C)C3C(=O)CC12C (stereo not given)	81.1%
O=C(Nc1ccc(Cl)c(Cl)c1)OCn1ncc2ccc([N+](=O)[O-])cc21	45.9%
COC(=O)C1C2CC3c4[nH]c5cc(OC)ccc5c4CCN3CC2CC(OC2CCCCO2)C1OC (stereo not given)	92.8%

Structure (SMILES)	growth
COc1cc2nc(N3CCC[C@H](NC4=CC(=O)c5ccccc5C4=O)C3)nc(N)c2cc1OC	-76.1% (active)
COc1ccc(/C=C2\Oc3cc(C)c(Cl)cc3C2=O)cc1OC	89.5%
Cc1nn(-c2ccccc2)c2nc3nc4c(c(N)c3c(-c3ccc(Cl)cc3)c12)CCC4	75.2%
NS(=O)(=O)c1cc(Br)c2c(c1)S(=O)(=O)NCN2	96.7%
CCCCCCCCCCCCCCNc1nc(CO)ncc1-c1ccc(C(F)(F)F)cc1	79.1%
CN1CCN(CCCn2c3c(sc4ncccc43)c(=O)n3nnc(-c4ccccc4)c23)CC1	-90.8% (active)
CCCCC1COc2cccc3c(SCC(=O)N(C)c4cccc5ccccc45)cc[n+]1c23 (stereo not given)	94.1%
O=c1oc2ccccc2cc1-c1csc(N=Nc2c(O)[nH]c3ccc(Cl)cc23)n1	98.2%
COc1cc(-c2nc(SC(C)C)nc(Nc3ccccc3C)c2C#N)cc(OC)c1OC	86.3%
O=C(c1ccc2ncc(-c3nc(NC4CC4)ncc3F)n2c1)N1CCOCC1	-33.4% (active)
CC(C)N1CCN(c2ccc(OC[C@H]3CO[C@](Cn4cncn4)(c4ccc(Cl)cc4Cl)O3)cc2)CC1	98.7%
CN1CCN(c2ccc3nc(-c4ccc5nc(-c6ccc(C(F)(F)F)cc6)[nH]c5c4)[nH]c3c2)CC1	105%
CC1(C)N=C(N)N=C(N)N1c1cccc(OCCOc2cccc([N+](=O)[O-])c2)c1	78.4%
CCOC(=O)c1c(Cl)c2c(n1Cc1cc(OC)cc(OC)c1)-c1oncc1CCC2	44.6%
COc1ccc(S(=O)(=O)c2ccc(C(N)=O)cc2)cc1NC(=O)c1[nH]c(C)c2c1CCCCC2=O	78.5%
O=C(NCc1cccnc1)c1ccc([N+](=O)[O-])o1	2.12% (active)
Fc1c[c-]c(-c2ccccn2)c(F)c1.Fc1c[c-]c(-c2ccccn2)c(F)c1.[Cl][Pt+].[Cl][Pt+].c1ccc([PH+](C[PH+](c2ccccc2)c2ccccc2)c2ccccc2)cc1	75.9%
O=C(O)C[C@H](O)C[C@H](O)/C=C/c1c(C2CC2)nc2ccccc2c1-c1ccc(F)cc1	73.3%
COc1ccc(C2CC(c3cc(OC)c(OC)c(OC)c3)=NN2c2ccc(S(N)(=O)=O)cc2)cc1 (stereo not given)	29.8%
Cc1ccccc1-n1nnc(C(=O)Nc2ccc(-c3ccccc3)cn2)c1C	38.8% [50 µM]
